In the library only some 2.3% were active in any assay of this set; here they are far more common.
CHRM1 PAM – potentiates human M1 receptor response to acetylcholine; P11229; CHO-K1 hM1, Fluo-8 calcium fluorescence, ACh EC20; 0% = ACh EC20, 100% = maximal ACh; activation, % at 3 µM; 360,000 compounds, 0.088% hits; in the data active = activation above about 19%, passing the limit was not always enough
Target sequence (P11229 whole entry, looked up): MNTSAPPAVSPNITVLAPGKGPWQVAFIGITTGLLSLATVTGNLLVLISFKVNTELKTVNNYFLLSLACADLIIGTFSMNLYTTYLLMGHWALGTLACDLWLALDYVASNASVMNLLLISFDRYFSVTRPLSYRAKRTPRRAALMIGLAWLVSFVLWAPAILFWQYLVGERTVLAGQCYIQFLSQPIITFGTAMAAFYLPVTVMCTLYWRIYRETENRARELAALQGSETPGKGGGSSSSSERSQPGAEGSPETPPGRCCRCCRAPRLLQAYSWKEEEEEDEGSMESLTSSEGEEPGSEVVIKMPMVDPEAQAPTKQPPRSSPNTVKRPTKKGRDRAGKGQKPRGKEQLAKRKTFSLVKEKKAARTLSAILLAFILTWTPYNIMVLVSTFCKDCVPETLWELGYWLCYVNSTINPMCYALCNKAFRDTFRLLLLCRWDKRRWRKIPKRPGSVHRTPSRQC
CHO-K1 Ca antag – M1 antagonist counterscreen hit in parental CHO-K1 cells; ATP-induced calcium, Fluo-8 fluorescence; inhibition, % at 3 µM; 360,000 compounds, 0.6% hits;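 active = inhibition above a per-plate cutoff, the plate's mean sample inhibition plus 3 SD, cut at about 24% in these data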;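 note: 0% = DMSO plus EC80 ATP and 100% = DMSO alone without ATP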
CHRM1 agonist – human M1 muscarinic receptor agonism; activation, % at 3 µM; CHO-K1 hM1, Fluo-8 calcium fluorescence, agonist mode; 0% DMSO, 100% acetylcholine EC100; 360,000 compounds, 0.33% hits; P11229;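 active = activation above the run's mean compound activation plus 3 SD, cut at about 16% in these data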;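 note: peak over basal fluorescence ratio within a 140 s kinetic read after compound addition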
CHRM1 antagonist – antagonists of human M1 muscarinic receptor. CHO-K1 hM1, Fluo-8 calcium fluorescence, ACh EC80 antagonist. P11229. AID 588852. 360,000 compounds, 1.3% hits. inhibition, % at 3 µM;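 active = percent inhibition above its own plate's cutoff, namely the mean of that plate's compound wells plus 3 SD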;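 note: peak over basal fluorescence ratio during 140 s after agonist addition; 0% = ACh EC80 plus DMSO and 100% = DMSO alone without agonist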
M1 ag parental – nonselective activator or artifact in parental CHO-K1 cells; Fluo-8 calcium fluorescence; scaled to maximal ATP response, vehicle zero; activation, % at 3 µM; 360,000 compounds, 0.48% hits; AID 602248; in the data active = activation above about 15%;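 note: untransfected CHO-K1 host cells lacking M1 receptor as counterscreen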
CHO-K1 Ca PAM – counter-screen for M1 PAMs: effect in parental CHO-K1 cells | ATP EC20, Fluo-8 calcium fluorescence; 0% at ATP EC20, 100% at ATP max | 360,000 compounds, 0.02% hits | activation, % at 3 µM;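 active = activation above the run cutoff, the mean activation of all test compounds plus 3 SD, cut at about 40% in these data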;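 note: peak over basal fluorescence ratio in a 140 s read after ATP addition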
* = called active by the depositor; . = not tested or not shown.

SMILES | CHRM1 PAM | CHO-K1 Ca antag | CHRM1 agonist | CHRM1 antagonist | M1 ag parental | CHO-K1 Ca PAM
CCN(C[C@H]1N[C@@](Cc2ccccc2)(C(=O)OC)[C@H]2C(=O)N(Cc3ccccc3)C(=O)[C@@H]12)C(=O)Nc1ccc(C(F)(F)F)cc1 | -13 | 31* | 4 | 22 | 7 | -15
N#C/C(=N\Nc1cccc(Cl)c1)C(=O)c1ccccc1 | -3 | 29* | 5 | 15 | 5 | -3
Cc1ccc([C@@H]2C[C@H]3[C@@H](CN2S(=O)(=O)c2ccc(C)cc2)C(=O)C[C@@H](c2ccc(Cl)cc2)N3S(=O)(=O)c2ccccc2C)cc1 | 3 | -2 | -4 | 1 | 0 | 16
COc1ccccc1CCNC(=O)c1c(N)[nH]c(C(=O)c2ccccc2)c1-c1ccc(Br)cc1 | . | -3 | . | . | -1 | -4
O=C(c1ccccc1)c1ccc(-n2cnnc2)c([N+](=O)[O-])c1 | 6 | -20 | 0 | -10 | 22* | 5
O=C(Nc1ccccc1)c1cc(C2CCCCN2C(=O)c2ccc3c(c2)CCO3)on1 (stereo not drawn) | 14 | 11 | 4 | -10 | 2 | -15
Cc1cc(C)nc(/N=C(\N)Nc2ccc(C(C)C)cc2)n1 | -14 | 4 | 3 | 14 | 16* | -4
Cc1c(Cl)c([N+](=O)[O-])nn1CCCC(=O)Nc1c(C)n(C)n(-c2ccccc2)c1=O | -25 | -9 | -8 | 67* | 1 | 18
O=C(CN1C2CCCC1CC(NC(=O)C1CCCCC1)C2)Nc1ccccc1 (stereo not drawn) | 3 | -12 | -10 | -7 | 1 | 9
CC1=Nc2ccccc2/C1=C/c1sc(=N)n(-c2nccs2)c1O | -12 | 25* | 8 | 34* | 12 | -2
CCOC(=O)[C@]12CCC=C1N(CCC1=CCCCC1)C(=O)[C@H](CC(=O)N1CCCC1)C2 | . | -19 | . | . | 1 | 19
O=C(NCCCN1CCCCCC1)C1CCCN(S(=O)(=O)c2cccc3nsnc23)C1 (stereo not drawn) | -4 | -11 | -6 | -1 | 0 | 19
CC(C)C(O)(C#CCN1CCCCCC1)c1ccccc1 (stereo not drawn) | -33 | -3 | -14 | 87* | 1 | 19
CCOC(=O)COc1ccc(S(=O)(=O)NCc2ccncc2)cc1 | -11 | 12 | 3 | 19* | 13 | -7
O=[N+]([O-])c1ccc(-c2nc(Nc3cccc(O)c3)c3ccccc3n2)cc1 | 2 | 21 | -3 | -4 | 20* | -6
Cc1ccc(CC(=O)Nc2ccc(S(=O)(=O)Nc3nccc(C)n3)cc2)cc1 | 6 | -9 | 0 | -8 | -1 | 5
COc1cc(CNC(=O)c2cc(-c3cc(Cl)ccc3C)n[nH]2)cc(OC)c1 | 3 | -6 | -4 | -10 | 2 | 5
Cc1ccc(S(=O)(=O)N2CCC(=O)N([C@H](COC(=O)Nc3ccccc3)Cc3ccccc3)CC2)cc1 | . | -13 | . | . | 0 | -4
CC(=O)Nc1cccc(-c2nc3ccc(NC(C)=O)cc3s2)c1 | 8 | -9 | -5 | 5 | 1 | 22
COC(=O)c1ccc(/C=C/c2c(-c3ccsc3)sc3ccccc23)cc1 | -14 | -11 | -7 | 40* | 0 | -11
O=C(CCCOC(=O)c1ccc(O)cc1O)c1ccc(Br)cc1 | -12 | 9 | 0 | 19* | 7 | -8
CCc1nc2ccc(C(=O)N3CCN(C)CC3)cn2c1N(C)CCC(C)C | 5 | -6 | -9 | -7 | 1 | 20
COc1ccc(NS(=O)(=O)c2cccc(C(=O)N(C)CC(=O)Nc3ccc(C)cc3)c2)cc1 | 1 | -4 | -2 | -4 | 1 | 18
CC(=O)NCCNc1nc(NCc2cccs2)nc2ccsc12 | -1 | -6 | -3 | -25 | 5 | -2
CC(C)C[C@@H](CN1CCC[C@@H]1CN1C(=S)NC[C@@H]1Cc1ccc(O)cc1)N1C[C@H](Cc2ccc(O)cc2)N(CC2CCCCCC2)C1=S | 3 | 8 | -2 | -3 | 0 | 8
SMILES | CHRM1 PAM | CHO-K1 Ca antag | CHRM1 agonist | CHRM1 antagonist | M1 ag parental | CHO-K1 Ca PAM
CCNC(=O)c1ccc(NC(=O)CC2SC(N3CCCC3)=NC2=O)cc1 (stereo not drawn) | 28* | -7 | 3 | -25 | 0 | 9
C#CCN(C)CC/C=C1\c2ccccc2CSc2ccccc21 | -20 | -14 | -6 | 79* | 0 | 7
Cc1nc(S(=O)(=O)N2CCN(C3c4ccccc4-c4ccccc43)CC2)cn1C | 9 | -18 | -1 | -13 | 3 | 21
COc1cccc(CNC(=O)[C@@H]2CCCN2C(=O)[C@H]2CCCCN2C(=O)OC(C)(C)C)c1 | . | -16 | . | . | 0 | 15
O=C(O)c1cccc(Nc2nc(-c3ccc([N+](=O)[O-])cc3)nc3ccccc23)c1 | 2 | -7 | -2 | -9 | 2 | 7
O=C(CN1CCCCCC1)N1c2ccccc2C=Cc2ccccc21 | -25 | -3 | -7 | 98* | 1 | 25
O=C1NC[C@H](CCCCN2C[C@H](Cc3ccccc3)N(CCC3CCCCC3)C(=O)C2=O)N(Cc2ccccc2)C1=O | . | -6 | . | . | 0 | -14
CC1(C(=O)NCc2ccc(Cl)cc2)CCN1C(=O)Cc1ccc(Cl)cc1Cl (stereo not drawn) | 1 | -11 | -7 | -1 | 0 | 19
CCOC(=O)C1CCCN(C(=S)Nc2ccc(F)cc2)C1 (stereo not drawn) | -24 | -7 | 79* | 69* | 0 | 21
Cc1cc(=O)[nH]c(SCc2cccc(Br)c2)n1 | 3 | -5 | 0 | -43 | 1 | 3
COc1cc(C2NC(=O)NC(C)=C2C(=O)OCC2CCCCC2)ccc1O (stereo not drawn) | 8 | -8 | 4 | -10 | 20* | 8
CC1(C)C(=O)Nc2ccccc2N1C(=O)COC(=O)c1cc(S(C)(=O)=O)ccc1Cl | 6 | -13 | -1 | -5 | 2 | -10
O=C(NCC1CCOCC1)C1Cc2c(-c3ccccc3Oc3ccccc3)ccnc2O1 (stereo not drawn) | 7 | -9 | -5 | -16 | 1 | 11
Cc1cc(C(=O)N2CCC2(C)C(=O)NS(=O)(=O)c2cccc(OC(F)F)c2)nn1C (stereo not drawn) | 4 | -10 | 0 | -15 | 1 | 14
Cc1ccc2nc(-c3cccc(Br)c3)c(Cc3ccccn3)n2c1 | 0 | -20 | -6 | -23 | 2 | 7
OC(c1cc(Cl)cc(Cl)c1)c1ncc(-c2cccc(F)c2)[nH]1 (stereo not drawn) | 7 | -7 | 4 | -10 | 5 | 5
COc1ccccc1NC(=O)C(=O)NCc1ccncc1 | 10 | 25* | -2 | 2 | 0 | -14
